# Test results: ChEMBL document CHEMBL2218924, “A broad activity screen in support of a chemogenomic map for kinase signalling research and drug discovery” (Biochem J, 2013); call rule not given here
# How the values were obtained:
# [1] = biological target: Ephrin type-A receptor 5 (Homo sapiens) (UniProt P54756); details: at 1 µM
# [2] = biological target: Ephrin type-A receptor 7 (Homo sapiens) (UniProt Q15375); details: at 1 µM
# [3] = biological target: Ephrin type-A receptor 7 (Homo sapiens) (UniProt Q15375); details: at 10 µM
# [4] = biological target: T1, Ephrin type-B receptor 1 (Homo sapiens) (UniProt P54762); details: at 1 µM
# T1 sequence (whole entry): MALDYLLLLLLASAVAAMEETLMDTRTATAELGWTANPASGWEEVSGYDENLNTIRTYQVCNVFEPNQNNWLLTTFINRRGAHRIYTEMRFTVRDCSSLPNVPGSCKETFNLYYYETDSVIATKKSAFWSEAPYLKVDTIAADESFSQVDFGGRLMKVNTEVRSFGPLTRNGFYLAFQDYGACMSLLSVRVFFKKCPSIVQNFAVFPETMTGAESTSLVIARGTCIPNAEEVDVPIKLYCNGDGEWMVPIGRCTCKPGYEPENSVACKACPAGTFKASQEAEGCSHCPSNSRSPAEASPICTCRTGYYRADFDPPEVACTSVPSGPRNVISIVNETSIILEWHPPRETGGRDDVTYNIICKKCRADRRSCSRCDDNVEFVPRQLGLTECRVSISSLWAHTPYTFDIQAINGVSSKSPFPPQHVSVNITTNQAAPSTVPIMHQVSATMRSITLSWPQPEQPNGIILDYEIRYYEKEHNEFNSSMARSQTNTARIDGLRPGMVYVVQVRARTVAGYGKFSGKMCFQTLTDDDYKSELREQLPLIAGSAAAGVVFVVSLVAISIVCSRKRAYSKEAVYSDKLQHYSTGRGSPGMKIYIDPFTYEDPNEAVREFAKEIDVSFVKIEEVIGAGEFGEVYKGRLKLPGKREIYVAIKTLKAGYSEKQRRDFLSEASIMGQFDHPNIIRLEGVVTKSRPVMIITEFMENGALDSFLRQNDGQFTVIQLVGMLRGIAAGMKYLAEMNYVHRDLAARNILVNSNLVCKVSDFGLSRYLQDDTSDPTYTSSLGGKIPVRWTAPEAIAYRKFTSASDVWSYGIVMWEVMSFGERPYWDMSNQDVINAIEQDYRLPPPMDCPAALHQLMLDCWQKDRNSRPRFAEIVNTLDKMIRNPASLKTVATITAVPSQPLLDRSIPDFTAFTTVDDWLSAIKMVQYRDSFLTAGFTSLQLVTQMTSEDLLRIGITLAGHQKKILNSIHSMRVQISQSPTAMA
# [5] = biological target: T1, Ephrin type-B receptor 1 (Homo sapiens); details: at 10 µM
# [6] = biological target: T2, Ephrin type-B receptor 3 (Homo sapiens) (UniProt P54753); details: at 1 µM
# T2 sequence (whole entry): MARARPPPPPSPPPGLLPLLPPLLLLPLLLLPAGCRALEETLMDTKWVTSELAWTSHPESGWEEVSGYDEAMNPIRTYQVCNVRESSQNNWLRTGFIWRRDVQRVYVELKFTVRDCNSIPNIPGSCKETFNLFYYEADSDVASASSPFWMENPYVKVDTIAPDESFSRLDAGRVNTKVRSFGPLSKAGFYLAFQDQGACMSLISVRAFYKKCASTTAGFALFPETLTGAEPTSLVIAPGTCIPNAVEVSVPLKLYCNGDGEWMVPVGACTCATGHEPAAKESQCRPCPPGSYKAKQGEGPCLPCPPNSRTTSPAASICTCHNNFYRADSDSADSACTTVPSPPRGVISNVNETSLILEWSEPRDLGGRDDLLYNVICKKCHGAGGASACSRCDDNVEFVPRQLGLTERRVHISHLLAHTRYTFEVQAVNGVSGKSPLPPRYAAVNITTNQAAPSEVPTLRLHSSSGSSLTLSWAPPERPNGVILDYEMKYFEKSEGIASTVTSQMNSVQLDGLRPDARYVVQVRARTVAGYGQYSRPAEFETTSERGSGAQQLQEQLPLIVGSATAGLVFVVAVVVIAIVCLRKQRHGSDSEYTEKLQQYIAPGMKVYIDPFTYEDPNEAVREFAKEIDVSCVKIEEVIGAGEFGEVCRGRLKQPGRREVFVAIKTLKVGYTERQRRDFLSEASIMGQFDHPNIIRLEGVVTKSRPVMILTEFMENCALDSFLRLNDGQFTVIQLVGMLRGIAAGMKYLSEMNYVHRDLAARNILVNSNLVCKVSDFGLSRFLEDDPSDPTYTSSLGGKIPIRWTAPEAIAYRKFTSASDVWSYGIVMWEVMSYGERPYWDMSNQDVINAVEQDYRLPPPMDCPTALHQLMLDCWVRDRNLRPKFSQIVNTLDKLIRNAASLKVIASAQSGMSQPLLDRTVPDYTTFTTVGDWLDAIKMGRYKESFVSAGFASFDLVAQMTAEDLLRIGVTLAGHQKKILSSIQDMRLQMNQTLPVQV
# [7] = biological target: T3, Ephrin type-B receptor 4 (Homo sapiens) (UniProt P54760); details: at 1 µM
# T3 sequence (whole entry): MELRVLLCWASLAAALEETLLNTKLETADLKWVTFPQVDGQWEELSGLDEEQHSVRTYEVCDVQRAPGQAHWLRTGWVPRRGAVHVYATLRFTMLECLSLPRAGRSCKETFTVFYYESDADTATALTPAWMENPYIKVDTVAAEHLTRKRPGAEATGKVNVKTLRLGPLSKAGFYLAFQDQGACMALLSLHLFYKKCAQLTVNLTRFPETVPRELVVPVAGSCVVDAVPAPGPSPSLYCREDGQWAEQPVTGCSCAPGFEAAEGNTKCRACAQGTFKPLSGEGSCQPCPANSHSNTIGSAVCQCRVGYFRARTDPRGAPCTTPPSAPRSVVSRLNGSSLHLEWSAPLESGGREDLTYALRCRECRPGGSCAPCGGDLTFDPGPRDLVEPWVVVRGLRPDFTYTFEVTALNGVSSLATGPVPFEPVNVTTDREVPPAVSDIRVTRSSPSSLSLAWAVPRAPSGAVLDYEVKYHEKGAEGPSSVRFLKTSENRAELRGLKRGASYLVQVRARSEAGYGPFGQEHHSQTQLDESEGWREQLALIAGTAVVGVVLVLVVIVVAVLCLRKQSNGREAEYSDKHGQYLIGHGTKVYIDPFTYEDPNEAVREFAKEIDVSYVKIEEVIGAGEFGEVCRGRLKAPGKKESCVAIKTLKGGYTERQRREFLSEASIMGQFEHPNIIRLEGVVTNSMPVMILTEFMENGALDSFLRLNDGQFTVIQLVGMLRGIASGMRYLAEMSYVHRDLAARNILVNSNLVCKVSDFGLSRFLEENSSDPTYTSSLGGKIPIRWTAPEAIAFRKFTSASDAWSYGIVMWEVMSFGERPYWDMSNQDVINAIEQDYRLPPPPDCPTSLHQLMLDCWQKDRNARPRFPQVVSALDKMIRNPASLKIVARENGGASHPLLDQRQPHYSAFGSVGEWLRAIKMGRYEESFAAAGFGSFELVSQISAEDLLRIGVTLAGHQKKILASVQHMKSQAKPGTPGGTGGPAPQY
# [8] = biological target: T3, Ephrin type-B receptor 4 (Homo sapiens); details: at 10 µM
# [9] = biological target: Receptor tyrosine-protein kinase erbB-4 (Homo sapiens) (UniProt Q15303); details: at 1 µM
# [10] = biological target: Receptor tyrosine-protein kinase erbB-4 (Homo sapiens) (UniProt Q15303); details: at 10 µM
# [11] = biological target: Focal adhesion kinase 1 (Homo sapiens) (UniProt Q05397); details: at 1 µM
# Chain of Focal adhesion kinase 1 (Homo sapiens) (Q05397 2-1052 limits assumed): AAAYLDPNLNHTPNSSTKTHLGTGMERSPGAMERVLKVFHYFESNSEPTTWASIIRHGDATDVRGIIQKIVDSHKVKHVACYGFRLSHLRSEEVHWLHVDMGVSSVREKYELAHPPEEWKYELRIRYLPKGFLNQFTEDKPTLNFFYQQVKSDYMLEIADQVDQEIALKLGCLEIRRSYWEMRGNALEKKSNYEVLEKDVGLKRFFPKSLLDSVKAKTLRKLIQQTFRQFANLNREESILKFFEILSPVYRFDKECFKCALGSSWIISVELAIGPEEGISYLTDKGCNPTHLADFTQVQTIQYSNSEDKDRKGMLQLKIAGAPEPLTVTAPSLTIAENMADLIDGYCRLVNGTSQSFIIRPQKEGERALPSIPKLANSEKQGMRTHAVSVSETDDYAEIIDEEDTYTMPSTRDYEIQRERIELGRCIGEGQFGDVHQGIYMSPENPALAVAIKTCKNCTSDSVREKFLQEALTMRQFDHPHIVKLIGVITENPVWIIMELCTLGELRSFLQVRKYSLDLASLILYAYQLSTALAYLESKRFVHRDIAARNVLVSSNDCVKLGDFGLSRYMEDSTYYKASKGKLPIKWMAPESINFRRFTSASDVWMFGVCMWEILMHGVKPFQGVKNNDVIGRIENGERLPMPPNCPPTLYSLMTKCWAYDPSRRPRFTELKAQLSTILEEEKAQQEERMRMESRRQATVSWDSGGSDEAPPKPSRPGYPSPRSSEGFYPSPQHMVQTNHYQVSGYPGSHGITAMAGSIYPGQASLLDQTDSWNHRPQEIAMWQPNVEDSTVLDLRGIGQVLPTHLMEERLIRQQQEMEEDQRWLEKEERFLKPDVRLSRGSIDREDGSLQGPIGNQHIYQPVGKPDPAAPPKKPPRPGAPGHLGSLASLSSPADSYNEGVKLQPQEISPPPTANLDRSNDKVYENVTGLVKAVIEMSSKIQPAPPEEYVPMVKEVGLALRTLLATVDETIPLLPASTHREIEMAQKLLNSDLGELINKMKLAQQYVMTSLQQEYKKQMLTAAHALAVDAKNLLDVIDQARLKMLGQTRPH
# Chain of Receptor tyrosine-protein kinase erbB-4 (Homo sapiens) (Q15303 whole entry): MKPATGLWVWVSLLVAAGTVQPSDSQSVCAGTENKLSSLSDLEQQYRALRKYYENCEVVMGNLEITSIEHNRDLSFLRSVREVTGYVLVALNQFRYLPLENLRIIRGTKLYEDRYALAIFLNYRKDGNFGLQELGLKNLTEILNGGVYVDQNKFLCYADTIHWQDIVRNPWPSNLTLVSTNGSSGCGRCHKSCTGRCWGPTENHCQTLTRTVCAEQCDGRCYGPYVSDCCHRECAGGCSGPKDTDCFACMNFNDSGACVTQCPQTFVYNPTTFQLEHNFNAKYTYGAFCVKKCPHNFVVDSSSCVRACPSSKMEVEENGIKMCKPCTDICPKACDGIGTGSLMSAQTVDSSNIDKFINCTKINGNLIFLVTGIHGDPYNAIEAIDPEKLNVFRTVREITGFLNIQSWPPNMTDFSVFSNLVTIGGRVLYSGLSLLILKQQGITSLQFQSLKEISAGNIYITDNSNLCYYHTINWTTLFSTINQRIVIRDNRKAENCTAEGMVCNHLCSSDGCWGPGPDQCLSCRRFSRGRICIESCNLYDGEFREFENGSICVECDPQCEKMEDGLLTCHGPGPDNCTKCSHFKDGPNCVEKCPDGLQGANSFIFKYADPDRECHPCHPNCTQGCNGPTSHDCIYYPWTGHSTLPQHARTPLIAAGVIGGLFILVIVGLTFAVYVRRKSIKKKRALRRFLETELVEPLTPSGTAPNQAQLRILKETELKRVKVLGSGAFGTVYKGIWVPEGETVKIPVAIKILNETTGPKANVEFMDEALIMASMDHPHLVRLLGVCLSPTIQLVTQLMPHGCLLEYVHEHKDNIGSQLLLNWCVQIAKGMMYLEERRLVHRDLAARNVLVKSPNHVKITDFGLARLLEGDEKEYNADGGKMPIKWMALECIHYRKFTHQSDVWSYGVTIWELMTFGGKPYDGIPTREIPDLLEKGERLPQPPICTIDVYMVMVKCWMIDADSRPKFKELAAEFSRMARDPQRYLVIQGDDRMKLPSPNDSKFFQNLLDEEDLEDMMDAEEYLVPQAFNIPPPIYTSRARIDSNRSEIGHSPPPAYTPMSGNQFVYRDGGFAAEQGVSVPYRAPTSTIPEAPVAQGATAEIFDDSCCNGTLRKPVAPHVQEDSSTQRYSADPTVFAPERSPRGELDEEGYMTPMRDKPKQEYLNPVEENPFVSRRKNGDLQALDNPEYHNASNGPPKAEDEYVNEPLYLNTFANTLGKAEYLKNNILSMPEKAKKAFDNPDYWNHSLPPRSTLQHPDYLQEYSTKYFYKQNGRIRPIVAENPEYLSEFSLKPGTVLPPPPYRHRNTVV
# Chain of Ephrin type-A receptor 7 (Homo sapiens) (Q15375 28-998 limits assumed): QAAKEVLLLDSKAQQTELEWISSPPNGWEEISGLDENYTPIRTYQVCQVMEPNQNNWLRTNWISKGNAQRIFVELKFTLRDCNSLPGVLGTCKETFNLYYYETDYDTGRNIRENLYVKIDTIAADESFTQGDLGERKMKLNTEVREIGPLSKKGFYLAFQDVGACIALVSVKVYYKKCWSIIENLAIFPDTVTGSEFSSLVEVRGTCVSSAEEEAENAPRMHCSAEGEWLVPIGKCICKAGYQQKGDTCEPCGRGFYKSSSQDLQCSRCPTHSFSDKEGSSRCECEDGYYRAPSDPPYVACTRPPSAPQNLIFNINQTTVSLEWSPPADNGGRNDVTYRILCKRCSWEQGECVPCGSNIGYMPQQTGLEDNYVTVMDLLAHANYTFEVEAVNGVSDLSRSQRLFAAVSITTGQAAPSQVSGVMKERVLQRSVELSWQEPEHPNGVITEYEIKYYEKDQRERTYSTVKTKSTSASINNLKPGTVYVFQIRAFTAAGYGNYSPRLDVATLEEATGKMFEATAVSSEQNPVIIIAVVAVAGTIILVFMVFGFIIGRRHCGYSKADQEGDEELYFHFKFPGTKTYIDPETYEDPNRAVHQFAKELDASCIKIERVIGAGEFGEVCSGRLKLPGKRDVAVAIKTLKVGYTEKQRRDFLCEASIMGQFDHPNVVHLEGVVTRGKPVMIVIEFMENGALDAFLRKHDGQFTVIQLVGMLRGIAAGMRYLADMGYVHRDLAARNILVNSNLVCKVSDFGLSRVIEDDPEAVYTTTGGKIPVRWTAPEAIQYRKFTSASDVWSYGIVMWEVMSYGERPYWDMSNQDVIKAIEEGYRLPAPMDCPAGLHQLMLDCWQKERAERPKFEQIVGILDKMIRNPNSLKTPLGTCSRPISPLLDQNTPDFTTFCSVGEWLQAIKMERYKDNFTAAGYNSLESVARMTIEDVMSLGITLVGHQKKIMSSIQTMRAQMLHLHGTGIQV
# Chain of Ephrin type-A receptor 5 (Homo sapiens) (P54756 whole entry): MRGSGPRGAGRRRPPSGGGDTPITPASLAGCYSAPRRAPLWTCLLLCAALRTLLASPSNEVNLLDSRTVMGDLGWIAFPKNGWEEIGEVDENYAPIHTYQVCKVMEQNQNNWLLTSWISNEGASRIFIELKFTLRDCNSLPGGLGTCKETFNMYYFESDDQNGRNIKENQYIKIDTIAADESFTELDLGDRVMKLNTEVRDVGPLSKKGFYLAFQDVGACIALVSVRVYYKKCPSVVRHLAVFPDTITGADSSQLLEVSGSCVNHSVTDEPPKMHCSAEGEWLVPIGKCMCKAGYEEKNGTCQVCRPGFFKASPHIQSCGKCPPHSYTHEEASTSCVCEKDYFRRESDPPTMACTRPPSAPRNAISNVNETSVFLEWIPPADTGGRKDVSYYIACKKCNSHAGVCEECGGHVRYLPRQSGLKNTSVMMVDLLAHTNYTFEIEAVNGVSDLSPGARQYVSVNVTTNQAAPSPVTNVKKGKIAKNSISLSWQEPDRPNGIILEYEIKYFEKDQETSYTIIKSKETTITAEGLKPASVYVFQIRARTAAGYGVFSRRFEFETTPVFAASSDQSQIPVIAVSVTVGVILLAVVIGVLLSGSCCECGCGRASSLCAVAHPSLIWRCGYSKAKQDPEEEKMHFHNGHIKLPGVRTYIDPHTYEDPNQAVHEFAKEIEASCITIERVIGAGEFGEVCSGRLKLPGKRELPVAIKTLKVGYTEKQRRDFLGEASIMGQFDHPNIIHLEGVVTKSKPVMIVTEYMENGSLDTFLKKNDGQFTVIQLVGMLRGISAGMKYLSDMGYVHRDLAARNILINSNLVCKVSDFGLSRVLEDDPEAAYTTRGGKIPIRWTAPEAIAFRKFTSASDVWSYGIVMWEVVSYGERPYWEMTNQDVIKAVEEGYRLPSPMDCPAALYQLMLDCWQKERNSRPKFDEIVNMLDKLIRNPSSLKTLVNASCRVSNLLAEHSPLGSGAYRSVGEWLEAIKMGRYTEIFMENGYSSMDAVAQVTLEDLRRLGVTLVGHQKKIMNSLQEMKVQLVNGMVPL
SMILES,residual activity [1] [%],residual activity [2] [%],residual activity [3] [%],residual activity [4] [%],residual activity [5] [%],residual activity [6],residual activity [7] [%],residual activity [8] [%],residual activity [9] [%],residual activity [10] [%],residual activity [11] [%]
O=C(c1ccccc1)c1ccc(N2CCOCC2)cc1O,118,79,86,96,95,115% (inactive),117,116,95,96,139
NC(=O)c1cccc(-c2cc(Nc3ccc(OC(F)(F)F)cc3)ncn2)c1,,,,,,,,,,,147
